Laboratory results from PubChem BioAssay (NCATS).
Values joined by “and” are separate entries in the source; they are usually repeats but may differ in a detail not shown here. Equal entries are not always repeated. Results filed as inconclusive are left out. A structure can be active in one record and inactive in another. Active and inactive are the calls of the source. Calls follow the shape of the dose curve; as a rule, active = well fitted curve in the direction sought with a large enough effect; inconclusive = small, poorly fitted or top-dose-only effect, or another doubt; inactive = no such curve, though single readings can be large; an effect the other way counts as inactive or inconclusive.

Legend:
CRL-7250 = normal cell line; experiment: Cytotoxic Profiling of Annotated Libraries Using Quantitative High-Throughput Screening (AID 1296008); conditions: Five cell lines viability, CellTiter-Glo ATP luminescence, 48-72 h; max response: stronger effect = lower value; also: nearly all actives have a fitted effect of over 60% in size; as to max response: % is scaled to controls: 0 for no effect and ±100 for the full control effect
Procedure, shortened: (§1)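 Cytotoxicity was measured as CellTiter-Glo ATP luminescence, read after 10 min at room temperature. Compound treatment of the cells lasted 48 or 72 hr at 37 degrees Celsius in a qHTS format.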

HEK293 = experiment: as above; conditions: Five cell lines viability, CellTiter-Glo ATP luminescence, 48-72 h; max response: stronger effect = lower value
Procedure, shortened: as §1

HaCat [1] = experiment: as above; conditions: Five cell lines viability, CellTiter-Glo ATP luminescence, 48-72 h; max response: stronger effect = lower value
Procedure, shortened: as §1

KB-3-1 = experiment: as above; conditions: Five cell lines viability, CellTiter-Glo ATP luminescence, 48-72 h; max response: stronger effect = lower value
Procedure, shortened: as §1

NIH3T3 = experiment: as above; conditions: Five cell lines viability, CellTiter-Glo ATP luminescence, 48-72 h; max response: stronger effect = lower value
Procedure, shortened: as §1

MCC-13 = experiment: qHTS assay to identify novel small-molecules to repurpose for Merkel cell carcinoma treatment (AID 1296009); conditions: MCC and control cell lines, CellTiter-Glo viability, 72 h; series mostly up to 46 µM; also: nearly all actives have a fitted effect of over 60% in size
Procedure, shortened: (§2)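 72 hr, 37 degree celsius; NPC 8-pt / MIPE 11-pt dose response; compound pinned in DMSO; CellTiter-Glo, 10 min RT, luminescence; normalized to no-cell and DMSO controls.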

MCC-26 = experiment: as above; conditions: MCC and control cell lines, CellTiter-Glo viability, 72 h; series mostly up to 46 µM
Procedure, shortened: as §2

MKL-1 = experiment: as above; conditions: MCC and control cell lines, CellTiter-Glo viability, 72 h; series mostly up to 46 µM
Procedure, shortened: as §2

MKL-2 = experiment: as above; conditions: MCC and control cell lines, CellTiter-Glo viability, 72 h; series mostly up to 46 µM
Procedure, shortened: as §2

UISO = experiment: as above; conditions: MCC and control cell lines, CellTiter-Glo viability, 72 h; series mostly up to 46 µM
Procedure, shortened: as §2

WaGa = experiment: as above; conditions: MCC and control cell lines, CellTiter-Glo viability, 72 h; series mostly up to 46 µM
Procedure, shortened: as §2

SC27B = experiment: qHTS profiling for inhibitors of Plasmodium falciparum proliferation (AID 504749); also: nearly all actives have a fitted effect of over 60% in size; conditions: P. falciparum in erythrocytes, SYBR Green DNA, 72 h; series mostly up to 28.7 µM
Procedure, shortened: (§3)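 Infected RBCs, 0.3% parasitemia/2.5% Hct final; cpd 72 h, 37 C, 5% CO2; lysis buffer with saponin/triton/SYBR Green I, o/n RT dark; FI 485/535; norm. to artemisinin (0.29 uM) and DMSO.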

TAB109 = experiment: as above; conditions: P. falciparum in erythrocytes, SYBR Green DNA, 72 h; series mostly up to 28.7 µM
Procedure, shortened: as §3

TAB113 = experiment: as above; conditions: P. falciparum in erythrocytes, SYBR Green DNA, 72 h; series mostly up to 28.7 µM
Procedure, shortened: as §3

C33A = experiment: Primary qHTS to identify gynecologic anti-cancer compounds using libraries of approved drugs and bioactive compounds (AID 1345084); conditions: Gynecologic cancer cell panel viability, ATPlite luminescence, 48 h; series mostly up to 57.5 µM; also: nearly all actives have a fitted effect of over 55% in size
Procedure, shortened: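 ATP-based viability (ATPlite), 1,000 cells/well, 16 h pre-incubation, 48 h compound at 37 C, 5% CO2, 15 min RT before read.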

HEK293T = experiment: qHTS assay to identify novel small-molecules to repurpose for Merkel cell carcinoma treatment (AID 1296009); conditions: MCC and control cell lines, CellTiter-Glo viability, 72 h; at 44.8 µM (top of the series); also: nearly all actives have a fitted effect of over 60% in size
Procedure, shortened: as §2

HACAT [2] = experiment: as above; conditions: MCC and control cell lines, CellTiter-Glo viability, 72 h; at 44.8 µM (top of the series) unless noted
Procedure, shortened: as §2

TAB165 = experiment: qHTS profiling for inhibitors of Plasmodium falciparum proliferation (AID 504749); also: nearly all actives have a fitted effect of over 60% in size; conditions: P. falciparum in erythrocytes, SYBR Green DNA, 72 h; series mostly up to 28.7 µM
Procedure, shortened: as §3
Potency is read from the fitted curve at half-maximal effect.

COc1ccccc1-c1cccc(-c2c(O)c3cc(C#N)c(Cl)cc3[nH]c2=O)c1
active: Potency (CRL-7250) 8.55 µM | Potency (HEK293) 3.4 µM | Potency (HaCat [1]) 19.1 µM | Potency (NIH3T3) 21.5 µM
inactive: max response (KB-3-1) -25.1% | Potency (MCC-13) | Potency (MCC-26) | Potency (MKL-1) | Potency (MKL-2) | Potency (UISO) | Potency (WaGa)

Cc1c(CN2CCN(C(=O)C(C)C)CC2)sc2c(N3CCOCC3)nc(-c3cnc(N)nc3)nc12
inactive: Potency (WaGa)
active: Potency (CRL-7250) 0.118 µM | Potency (HEK293) 0.187 µM | Potency (HaCat [1]) 1.05 µM | Potency (KB-3-1) 0.148 µM | Potency (NIH3T3) 0.469 µM | Potency (MCC-26) 0.662 µM

NNCCc1ccccc1
inactive: Potency (SC27B) | Potency (TAB109) | Potency (TAB113) | outcome (CRL-7250) | max response (HEK293) -15.3% | max response (HaCat [1]) -0.0842% and -11.1% | max response (KB-3-1) -10.1% and -6.14% | max response (NIH3T3) 1.01% | Potency (MCC-13) | Potency (MCC-26) | Potency (MKL-1) | Potency (MKL-2) | Potency (UISO) | Potency (WaGa) | Potency (C33A)

O=C(NOC[C@H](O)CO)c1ccc(F)c(F)c1Nc1ccc(I)cc1F
inactive: outcome (HEK293) | max response (KB-3-1) 4.78% and 5.99% | outcome (HEK293T) | Potency (MCC-26) | Potency (C33A)
active: Potency (CRL-7250) 3.32 µM and 3.66 µM | Potency (HaCat [1]) 8.33 µM and 23.1 nM | Potency (NIH3T3) 6.51 µM

CO[C@@H]1[C@H](N(C)C(=O)c2ccccc2)C[C@H]2O[C@]1(C)n1c3ccccc3c3c4c(c5c6ccccc6n2c5c31)C(=O)NC4
active: Potency (CRL-7250) 1.48 µM | Potency (HEK293) 8.33 µM | Potency (HaCat [1]) 3.72 µM | Potency (KB-3-1) 3.32 µM | Potency (NIH3T3) 1.66 µM | Potency (MCC-13) 2.96 µM | Potency (MCC-26) 4.69 µM

CCCn1c(=O)c2[nH]c(C34CC5CC3C[C@@H](C5)C4)nc2n(CCC)c1=O
inactive: outcome (CRL-7250) | max response (HEK293) -11% | max response (HaCat [1]) 4.8% | max response (KB-3-1) 5.05% | max response (NIH3T3) -0.656% | Potency (MCC-13) | Potency (MCC-26) | Potency (MKL-1) | Potency (MKL-2) | Potency (UISO) | Potency (WaGa)

CS(=O)(=O)c1ccc(C(=O)Nc2ccc(Cl)c(-c3ccccn3)c2)c(Cl)c1
inactive: max response (CRL-7250) -4.31% and 3.97% | max response (HEK293) -6.21% | max response (HaCat [1]) -0.0394% | max response (KB-3-1) 9.49% and -9.43% | max response (NIH3T3) -17.3% and -11.2% | Potency (MCC-13) | Potency (MCC-26) | Potency (MKL-1) | Potency (MKL-2) | Potency (UISO) | Potency (WaGa)

Cc1cc(C=c2sc3nc4ccccc4n3c2=O)c(C)n1-c1ccccc1
inactive: max response (CRL-7250) -1.5% | max response (HEK293) -0.0904% | outcome (HaCat [1]) | max response (KB-3-1) 1.4% | max response (NIH3T3) -1.17% | outcome (HACAT [2]) | Potency (MCC-13) | Potency (MCC-26) | Potency (MKL-1) | Potency (MKL-2) | Potency (UISO) | Potency (WaGa)

COc1ccc(CC2=NN3C([C@@H](CCc4ccccc4)[C@@H](C)O)=NC(C)C3C(=O)N2)cc1OC (some centres not stated)
inactive: max response (CRL-7250) -0.833% | max response (HEK293) -3.77% | max response (HaCat [1]) -7.5% | max response (KB-3-1) 9.1% | max response (NIH3T3) 0.654% | Potency (MCC-13) | Potency (MCC-26) | Potency (MKL-1) | Potency (MKL-2) | Potency (UISO) | Potency (WaGa)

CNC(=O)c1ccccc1Sc1ccc2c(/C=C/c3ccccn3)n[nH]c2c1
inactive: max response (KB-3-1) -28.7% | Potency (MCC-26)
active: Potency (CRL-7250) 5.8 µM | Potency (HEK293) 23.7 µM and 14.6 µM | Potency (KB-3-1) 11.6 µM | Potency (NIH3T3) 8.41 µM and 7.31 µM

Cn1cc(-c2ccc3nnc(C(F)(F)c4ccc5ncccc5c4)n3n2)cn1
inactive: max response (CRL-7250) -14.4% | max response (HEK293) -1.08% | max response (HaCat [1]) -1.46% | max response (KB-3-1) 5.05% and 7.07% | max response (NIH3T3) -35.7% | Potency (MCC-13) | Potency (MCC-26) | Potency (MKL-1) | Potency (MKL-2) | Potency (UISO) | Potency (WaGa) | Potency (C33A)

Cn1cnc([N+](=O)[O-])c1Sc1ncnc2nc[nH]c12
10.8 µM (active) and inactive: Potency (MKL-1)
inactive: Potency (SC27B) | Potency (TAB109) | Potency (TAB113) | Potency (MCC-26)
active: Potency (TAB165) 11.2 µM | Potency (CRL-7250) 3.4 µM and 10.6 µM | Potency (HEK293) 10.5 µM | Potency (HaCat [1]) 2.7 µM and 15 µM and 11.8 µM | Potency (KB-3-1) 2.96 µM | Potency (NIH3T3) 3.82 µM and 7.5 µM and 5.9 µM | Potency (MCC-13) 4.28 µM and 6.68 µM | Potency (MKL-2) 12.1 µM | Potency (WaGa) 1.91 µM | Potency (C33A) 8.91 µM and 7.94 µM

Cc1n[nH]c(C)c1Cc1sc2c(c1C(=O)N1C[C@H](O)CO1)c(=O)n(C)c(=O)n2CC(C)C
active: Potency (HEK293) 0.184 µM
inactive: max response (CRL-7250) -7.94% | max response (HaCat [1]) -3.78% and -14.4% | outcome (KB-3-1) | Potency (MCC-13) | Potency (MCC-26) | Potency (MKL-1) | Potency (MKL-2) | Potency (UISO) | Potency (WaGa) | Potency (C33A)
